# Cdc42 wt GTP = human Cdc42 wildtype GTP binding change, either direction. P60953. GST-Cdc42 beads, Bodipy-GTP binding, flow cytometry; actives lie on both sides. 190,000 compounds, 0.2% hits. percent activity (GTP binding), % at 10 µM. AID 761;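 active means percent activity GTP binding at least 20 points away from the 100% baseline, either down as inhibitor or up as activator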;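 further: median bead fluorescence of bound Bodipy-FL-GTP at 100 nM; 0% = excess unlabeled GTP control and 100% = no compound control; below 100% means less GTP binding so inhibitor and above means activator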
# Target sequence (P60953 whole entry, looked up): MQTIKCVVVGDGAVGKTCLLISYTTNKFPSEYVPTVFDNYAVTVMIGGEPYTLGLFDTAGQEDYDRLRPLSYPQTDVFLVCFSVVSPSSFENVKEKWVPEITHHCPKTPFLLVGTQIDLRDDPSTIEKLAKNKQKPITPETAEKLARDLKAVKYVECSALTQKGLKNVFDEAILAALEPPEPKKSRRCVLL
# Rac1 wt modul = alters GTP binding to wildtype human Rac1; GST-Rac1 beads, fluorescent GTP binding, flow cytometry; actives lie on both sides; 0 = cold GTP competed, 100 = untreated; GTP binding activity (% of control), % at 10 µM; 190,000 compounds, 0.27% hits; P63000;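 active means GTP binding activity at least 20 points away from the 100% control level, either lower or higher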
# Rac1 mut GTP = modulators of GTP binding to human Rac1 activated mutant | P63000 | GST-Rac1 activated beads, fluorescent GTP binding, flow cytometry; actives lie on both sides; 100% means binding = to untreated wells | percent activity (GTP binding), % at 10 µM | 190,000 compounds, 0.11% hits;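 active means GTP binding at least 20 percentage points away from the 100% baseline, in either direction, so actives lie on both sides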
# Rab2 wt GTP = changes GTP binding to wildtype dog Rab2A, up or down. GTP binding activity, % at 10 µM. GST-Rab2 wt beads, Bodipy-GTP binding, flow cytometry. 190,000 compounds, 0.19% hits;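 active means GTP binding activity at least 20 points away from 100%, either lowered or raised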;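 further: 0% = beads with excess unlabeled GTP and 100% = no-compound control corrected for plate trend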
# Rab7 wt GTP bind = alters GTP binding to wildtype dog Rab7. 190,000 compounds, 0.055% hits. GST-Rab7 beads, fluorescent GTP binding, flow cytometry; actives lie on both sides; untreated = 100%, excess cold GTP = 0%. GTP binding activity (percent of control), % at 10 µM;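 active means fluorescent GTP binding to Rab7 beads changed by at least 20 points from the 100% baseline, either direction, mostly lower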;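 further: median green fluorescence of bound Bodipy-FL-GTP per Rab7 bead population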
# HRas wt GTP bind = modulators of GTP binding to human HRas wildtype; 190,000 compounds, 0.14% hits; GST-Ras wt beads, Bodipy-FL-GTP binding, flow cytometry; actives lie on both sides; P01112; GTP binding activity, % at 10 µM;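 active means GTP binding activity at least 20% away from the 100% baseline, either lowered as inhibitor or raised as activator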;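 further: 0% = unlabeled GTP competition control and 100% = no-compound control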
# * = called active by the depositor. Only some compounds are listed: those with a hit (about 0.37% of all), similar ones and a draw of the others.
SMILES,Cdc42 wt GTP,Rac1 wt modul,Rac1 mut GTP,Rab2 wt GTP,Rab7 wt GTP bind,HRas wt GTP bind
CCOc1ccc(C(=O)c2cc([N+](=O)[O-])ccc2Cl)cc1,101,103,97,100,104,100
Cc1cc(NC(=O)CSc2nc3ccccc3c(=O)n2C2CCCC2)no1,102,104,101,102,103,100
CN1C(=O)/C(=C2\SC(=S)N(CC3CCCO3)C2=O)c2ccccc21 (stereo not given),104,104,101,102,102,102
CS(=O)(=O)c1ccc(C(=O)OCc2nnc(-c3ccccc3)o2)cc1[N+](=O)[O-],76*,89,74*,85,100,87
COc1ccc(S(=O)(=O)Cc2ccc(C(=O)N3CCN(c4cc(Cl)ccc4C)CC3)o2)cc1,74*,76*,76*,72*,77*,80
